Assay results reported in PubChem BioAssay AID463173 (ICCB-Longwood Screening Facility, Harvard Medical School, 2010).
About 4,300 (8.3%) of roughly 52,000 compounds were called active. This excerpt belongs to a sample that is enriched for actives. Unmarked numbers belong to inactive results. Cut-off read from the data, not from the text of the source: active = survival mostly below about 52% (no sharp cut-off); inactive = mostly above about 56%.

What follows are compounds tested on DeltatarO mutant (assay: S. aureus survival, RN4220 and DeltatarO strains – OD600, teichoic acid synthesis inhibitors, primary screen (AID 463173)). Details: S. aureus RN4220 wild type/DeltatarO growth, OD600, 18 h, active compounds read low, screened at 18.75 µg/mL (by protocol).

Compared with `O=C(CCn1c(=O)c2cccn2c2cccnc21)Nc1ccccc1Br`, `O=C(Cn1c(SCC(=O)N2CCc3ccccc32)nc2ccccc21)NC1CC1` is higher in survival: 74% for the first, 77% for the second.

Compared with `COc1ccc(N2CC(NC(=O)c3cccs3)CC2=O)cc1` (centres undefined), `CCN1CCN(C(C)C(=O)NCc2ccc(OC)cc2)CC1` (centres undefined) is lower in survival: 89% for the first, 85% for the second.

Going from `O=C(O)Cn1nc(N2CCN(c3ccc(F)cc3)CC2)ccc1=O` to `Cc1cccc(N2CCN(C(=O)c3ccc(NC(=O)c4nsc5ccccc45)cc3)CC2)c1C`, the survival falls from 84% to 76%.

First: Cc1ccc(NC(=O)Cn2c(=O)n(CCCCCC(=O)NCc3ccc(F)cc3)c(=O)c3sccc32)c(C)c1
Second: COc1ccc(CCn2c3c(c(=O)[nH]c2=O)C(NC(=O)c2ccccc2OC)(C(F)(F)F)C(=O)N3)cc1OC (centres undefined)
The survival of the first is lower: 66% for the first, 81% for the second.

First: O=C(O)CCn1nnc(-c2cccs2)n1
Second: CNC(=O)CSc1nnc(NC(=O)Nc2ccccc2)s1
The survival of the first is higher: 103% for the first, 94% for the second.

First: O=C(NCCN1CCCCC1)c1ccc(Cn2c(SCc3cccc(F)c3)nc3cccnc32)cc1
Second: O=C(Cn1cc(SCc2ccc(Br)cc2)c2ccccc21)N1CCCCC1
The survival of the first is higher: 103% for the first, 80% for the second.

First: Cc1c(C(=O)Nc2ccccc2)sc2ncn(CC(=O)N3CCOCC3)c(=O)c12
Second: Cc1ccc(NC(=O)c2ccc3c(O)c(S(=O)(=O)c4ccccc4)c(=O)[nH]c3c2)cc1Cl
The survival of the first is higher: 87% for the first, 78% for the second.

First: CCOc1ccc(C(=O)OC(C)CN2CCCCC2)cc1 (centres undefined)
Second: COc1ccc(C(=O)/C=C/c2cn(CC(O)CN3CCCCCC3)c3ccccc23)cc1OC (centres undefined)
The survival of the first is higher: 96% for the first, 80% for the second.

`O=C(/C=C/c1cn(CC(O)CN2CCc3ccccc32)c2ccccc12)c1ccc(Br)cc1` (centres undefined) and `COc1ccc(C(=O)/C=C/c2cn(CC(O)CN3CCc4ccccc43)c3ccccc23)cc1OC` (centres undefined) are the same in survival: 68% for the first, 68% for the second.

First: O=C(/C=C/c1cn(CC(O)CN2CCCCCC2)c2ccccc12)c1ccccc1 (centres undefined)
Second: COc1ccccc1N1CCN(C(=O)C2CCCN(S(=O)(=O)c3ccc4c(c3)CCCN4C(C)=O)C2)CC1 (centres undefined)
The survival of the first is lower: 49% for the first, 88% for the second.

In the case of `CCc1cccc(NC(=O)CSc2nnc(-c3cc4occc4n3C)n2-c2ccccc2C)c1`, the survival is reported as 89%.

For `CCOc1ccc(C(=O)/C=C/c2cn(CC(O)CN3CCCCCC3)c3ccccc23)cc1` (centres undefined), the survival was 1% (active).
`Cc1ccc(C(=O)/C=C/c2cn(CC(O)CN3CCCCCC3)c3ccccc23)cc1` (centres undefined) was tested, and the survival was 12% (active).
In the case of `O=C(/C=C/c1cn(CC(O)CN2CCCCCC2)c2ccccc12)c1ccc(Br)cc1` (centres undefined), the survival is reported as -3% (active).
